# HT1080NT lethal: kills 2HG-producing HT-1080-NT fibrosarcoma cells; Potency, µM (series often up to 46.1 µM), inactives show at the highest dose activity, negative = less viability, usual class: cytotoxic; AID 686970; HT-1080-NT fibrosarcoma viability, CellTiter-Glo ATP luminescence, 48 h; actives 1.6% (n = 360,000);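 further: NT is the 2HG producing partner of a matched IDH1 knockdown line; 0% = DMSO-treated cells and -100% = media-only wells without cells; nearly all actives have a fitted effect of over 55% in size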
#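 HT-1080-NT fibrosarcoma cells (2HG-overproducing), 750 cells/well in RPMI with 5% FBS, dosed after 2 h and incubated 48 h at 37C. CellTiter-Glo luminescence normalized to DMSO and no-cell wells; concentration-response curves fitted and classed.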
# KB-3-1 tox: kills parental KB-3-1 adenocarcinoma cells. KB-3-1 viability, CellTiter-Glo ATP luminescence, 72 h. AID 1347075. Potency, µM (series often up to 46.1 µM), most hits filed as cytotoxic. actives 1.4% (n = 400,000); further: on the % scale 0 is the no-effect control and ±100 the full control effect; nearly all actives have a fitted effect of over 60% in size
#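 Parental KB-3-1 adenocarcinoma cells in phenol-red-free DMEM with 10% FBS were pin-treated with compounds at several concentrations, incubated 72 h at 37 °C, and viability read by CellTiter-Glo luminescence; concentration-effect curves were fitted after normalization.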
# KB-V1 cytotox: KB-V1 MDR subline cytotoxicity; KB-V1 MDR cells viability, CellTiter-Glo, 72 h; Potency, µM (top dose mostly 46.1 µM), hits mostly cytotoxic; actives 3.4% (n = 400,000); AID 1347076; further: on the % scale 0 is the no-effect control and ±100 the full control effect; nearly all actives have a fitted effect of over 60% in size
#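 Potencies derive from concentration-effect curves fitted to normalized luminescence (CellTiter-Glo) of KB-V1 cells treated for 72 h at 37 degrees C in phenol-red-free DMEM containing 10% FBS.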
# MCF10A rereplic: induces DNA re-replication in MCF 10a normal breast cells. MCF 10A DNA re-replication, Hoechst nuclear intensity, 48 h. Potency, µM (doses to about 46.1 µM), for inactives: top-dose activity, positive = re-replication, usual class: activators. actives 2.9% (n = 350,000). AID 624296; further: % of control where 0% means no effect; nearly all actives have a fitted effect of over 50% in size
# HT1080 IDH1KD tx: HT-1080 IDH1 knockdown cell toxicity (counter line); Potency, µM (series often up to 46.1 µM), for the others: top-dose activity, negative = toxicity, hits mostly cytotoxic; actives 2% (n = 360,000); HT-1080 IDH1 knockdown viability, ATP luminescence, 48 h; AID 686971;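 further: 0% = DMSO wells and -100% = cell-free medium wells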
#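 In this qHTS, HT-1080 cells depleted of IDH1 are exposed for 48 h at 37 °C to compound titrations. Toxicity is scored from CellTiter-Glo luminescence, with DMSO as full viability and medium alone as none.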
# SW480 rerep: inducers of DNA re-replication in SW480 colon cancer cells; SW480 DNA re-replication, Hoechst DNA content imaging, 48 h; Potency, µM (series often up to 46.1 µM), inactives show at the highest dose re-replication activation, hits mostly activators; actives 1.8% (n = 340,000); AID 624297; further: % of control where 0% means no effect; nearly all actives have a fitted effect of over 55% in size
#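 Quantitative HTS format with DMSO vehicle controls; 48 hr drug incubation at 37 C, then 40 min Hoechst staining and scanning imager measurement at 405 nm excitation.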
# Numbers without * were called inactive; i = inactive; ? = inconclusive; . = no result shown; [ ] = another dose, or the depositor's remark. Rows were chosen to be rich in hits. Some 8% of all compounds tested hit in one or more screens of this group. The call rests on the fitted dose curve; in most records, active means well fitted curve in the direction sought with a large enough effect; inconclusive means small, poorly fitted or top-dose-only effect, or another doubt; inactive means no such curve, though single readings can be large; an effect the other way counts as inactive or inconclusive. Potency means the concentration at half of the fitted maximal effect.
SMILES,HT1080NT lethal,KB-3-1 tox,KB-V1 cytotox,MCF10A rereplic,HT1080 IDH1KD tx,SW480 rerep
CCCC(=O)NC(=S)Nc1cccc(Cl)c1N1CCCC1,?,i,i,18µM*,?,?
O=C(COc1ccccc1O)NNc1ccccc1,2.3µM*,?,?,13%,3.3µM*,-11%
Nc1nonc1C(=O)NCCNCc1cc(Br)ccc1OCc1ccc(F)cc1,-8%,11µM*,?,?,-22%,-1%
C=CCc1ccc(OCC(O)CN2CCC(Cc3ccccc3)CC2)c(OC)c1 (configuration not stated),?,i,21µM*,7%,-9%[9.24 µM],?
CCn1c2ccccc2c2cc(/C=N/NC(=O)c3cc(O)cc(O)c3)ccc21,?,?,i,?,?,-2%
CN(C)c1ccc(C=c2c3ccccc3n3c2cc(-c2ccc(Cl)cc2)[n+]3C)cc1,?,7.3µM*,i,26%,?,?
CCOC(=O)c1cccc(Nc2c3c(nc4ccccc24)CCC3)c1,.,i,?,.,.,.
CCCCCCc1cc2cc(-c3nnc(-c4cc(OC)c(OC)c(OC)c4)o3)c(=O)oc2cc1O,-2%,?,?,0.52µM*,-9%,8.2µM*
O=C1C(Cl)=C(NC(=O)c2ccccc2)C(=O)C(Cl)=C1NC(=O)c1ccccc1,10µM*,?,?,27%,8.2µM*,?
O=C(/C=C/c1ccccc1)NC(NC(=S)Nc1cccc(O)c1)C(Cl)(Cl)Cl (configuration not stated),?,?,?,?,?,-15%
c1ccc(N2CCN(c3nc(NCc4ccco4)c4ccccc4n3)CC2)cc1,16µM*,?,12µM*,?,18µM*,?
COc1cc(CNC2CCCCCC2)cc(OC)c1,-12%,i,i,5%,-13%,4%
O=C(Nc1ccc(F)cc1)Oc1ccccc1N1CCOCC1,22%,i,i,-7%,22%,?
N=c1c(C(=O)NCCc2ccccc2)cc2c(=O)n3ccccc3nc2n1Cc1ccco1,?,i,?,9.2µM*,?,18µM*
O=C(COc1ccc(Cl)cc1)Nc1ccc(N2CCN(C(=O)c3ccco3)CC2)cc1,?,?,13µM*,?,-11%,14%
Cc1cccc(-c2nnn3c2nc(NCCc2ccc(S(N)(=O)=O)cc2)c2ccccc23)c1,-5%,i,i,5.2µM*,-14%,2.3µM*
CC(C)Oc1ccc(C(=O)NCCCNC(=O)c2cccnc2)cc1,-2%,i,i,2%,-15%,-2%
CCOC(=O)c1sc(Nc2nc3c(F)cccc3s2)cc1C,?,i,i,21µM*,-29%,?
O=S(=O)(Nc1cccc(-c2ccc3nncn3n2)c1)c1cccc(F)c1,-5%,i,i,9%,0%,-2%
NC(=S)NN=C1c2cc(OCCN3CCOCC3)ccc2-c2ccc(OCCN3CCOCC3)cc21,?,23µM*,?,?,?,?
N#Cc1ccc2c(c1)nnn2-c1ccccc1,9%,i,9.2µM*,-2%,7%,3%
CNCc1c(OCc2ccccc2)ccc2ccccc12,-16%,i,i,-13%,?,1%
COC(=O)C1=CN(c2cccc(C(F)(F)F)c2)C=C(C(=O)OC)C1c1ccc(O)c(OC)c1,?,?,i,?,?,?
O=c1[nH]nc(CNc2ccc(O)cc2)c2ccccc12,-17%,?,?,?,?,22%
CCOc1ccc(NC(=O)CN2CCN(c3ccccc3C)CC2)cc1S(=O)(=O)N1CCCC1,-2%,i,4.1µM*,-4%,-2%,0%
SMILES,HT1080NT lethal,KB-3-1 tox,KB-V1 cytotox,MCF10A rereplic,HT1080 IDH1KD tx,SW480 rerep
CCN(CC(=O)Nc1cccc(OC)c1)C(=O)c1cccc(S(=O)(=O)N2CCc3ccccc32)c1,0%,?,18µM*,16%,2%,1%
CCCc1cc(C(=O)Cc2ccc(C(=O)OCC)o2)c(O)cc1O,-15%,i,i,?,-27%,5%
CCN(CC)CCN1CCN(c2cncc(-c3ccc4ccccc4c3)n2)CC1,23µM*,?,?,.,16µM*,.
Cc1c(NC(=O)COC(=O)C23CC4CC(CC(O)(C4)C2)C3)c(=O)n(-c2ccccc2)n1C,-3%,i,i,-3%,0%,-10%
CCOc1ccc(NC(=O)CC(C)S(=O)(=O)c2ccc3c(c2)NC(=O)CO3)cc1 (configuration not stated),-2%,i,?,1%,1%,?
CCC(c1nc2ccccc2[nH]1)n1c(-c2ccnc(Cl)c2)nc2ccccc21 (configuration not stated),13%,i,?,.,14%,.
COC(=O)Nc1nn(-c2ccc(Cl)cc2)c(=O)c(C#N)c1C,-2%,?,i,5%,1%,7%
Cc1c(C(=O)O)sc2nc(-c3cccs3)cc(C(F)(F)F)c12,-9%,i,i,16%,0%,-17%
O=C(Nc1ccc(N2CCCCC2)c(S(=O)(=O)Nc2ccccc2Cl)c1)c1cccnc1,0%,.,.,18µM*,-29%,?
C[C@H]1CN([C@@H](C)CO)C(=O)CCCn2nncc2CO[C@@H]1CN(C)Cc1cccc(C(=O)O)c1,14%,i,i,.,28%,.
Clc1cccc(OCCCCCN2CCOCC2)c1,-11%,i,i,?,2%,11%
O=C(C1CC1)N1c2ccccc2Sc2ccccc21,?,21µM*,?,?,18µM*,?
O=C(COc1ccccc1[N+](=O)[O-])N(C1CCCCC1)C1CCS(=O)(=O)C1 (configuration not stated),9%,i,i,?,5%,?
O=C(Nc1ccccc1)c1ccc(S(=O)(=O)N2CCCC2)cc1,-4%,i,i,-2%,8%,-6%
COCCn1c(SCC(=O)N2CCCc3ccccc32)nc2c(c1=O)SC(C)C2 (configuration not stated),-5%,i,?,-3%,1%,2%
O=c1c2ccccc2[nH]c2ccccc12,-3%,i,i,122%,-1%,18µM*
COc1ccc(-c2nnc(CSc3nnc(-c4ccncc4)n3C3CCCCC3)o2)cc1OC,-23%,i,13µM*,12%,?,-3%
CCOc1ccc(-c2cc(C(=O)N/N=C/c3cccnc3)c3ccccc3n2)cc1,?,8.2µM*,?,2.9µM*,?,7.3µM*
CCOC(=O)c1c(C)[n+](-c2ccc(C)cc2)c(CC)c2cc(OC)c(OC)cc12,?,?,i,22%,?,-11%

# Screening data deposited in PubChem by National Center for Advancing Translational Sciences (NCATS).
